Source: the OligoGym collection
Note: reference of the scale not given here.

Each sequence was assayed against LCE2C (assay: pooled miR-30 sensor sort-seq; sequence = guide strand). Conditions: shRNA.
In the case of AGACTGCAGGGAAACATGGAGC, the sensor-assay potency score (higher = more potent) is reported as -2.06.
For CACAGCAAGAAGAGACTGCAGG, the sensor-assay potency score (higher = more potent) was -2.53.
TCACTCTCACAGCAGTCGGGGC showed a sensor-assay potency score (higher = more potent) of -1.13.
CTGCAGGGAAACATGGAGCTGG showed a sensor-assay potency score (higher = more potent) of -1.34.
For TTCACTCTCACAGCAGTCGGGG, the sensor-assay potency score (higher = more potent) was -0.831.
With ACACTTGGGAGGACACTTGGGA the sensor-assay potency score (higher = more potent) was 0.0104.
For TCAGGGAGCAGCCACCAGCCCC, the sensor-assay potency score (higher = more potent) was -1.78.
With AGCAAGAAGAGACTGCAGGGAA the sensor-assay potency score (higher = more potent) was -0.624.
TGGTGGCTCAGGGAGCAGCCAC gave a sensor-assay potency score (higher = more potent) of -2.45.

Each sequence was assayed against LCN1 in the same assay as above. Conditions: shRNA.
For TTCCAGGGTCGTGAGGGTCATG, the sensor-assay potency score (higher = more potent) was -1.33.
Sequence TGGTCCTTCACGTGCGACCTGA has a sensor-assay potency score (higher = more potent) of -1.44.
Work on ATCCTGAATCTCCTCGTCTGAG yielded a sensor-assay potency score (higher = more potent) of -1.24.
TGTTCTTGGGGTCTCTGCCCAC gave a sensor-assay potency score (higher = more potent) of -1.02.
In the case of TTGGCTTCCAGGTTGCCCCCTT, the sensor-assay potency score (higher = more potent) is reported as -0.189.
